High-throughput results (PubChem)
In the library only some 3% were active in any assay of this set; here they are far more common.
TrxR1 substrate: substrates of rat thioredoxin reductase 1; Potency, µM (titrated, usually from 114 µM), without a hit: at the top dose activity change, negative = substrate turnover; AID 588456; O89049; actives 0.01% (n = 390,000); purified TrxR1 substrate turnover, NADPH consumption readout; further: on the % scale 0 is the no-effect control and ±100 the full control effect; nearly all actives have a fitted effect of over 50% in size
Target sequence (O89049 whole entry, looked up): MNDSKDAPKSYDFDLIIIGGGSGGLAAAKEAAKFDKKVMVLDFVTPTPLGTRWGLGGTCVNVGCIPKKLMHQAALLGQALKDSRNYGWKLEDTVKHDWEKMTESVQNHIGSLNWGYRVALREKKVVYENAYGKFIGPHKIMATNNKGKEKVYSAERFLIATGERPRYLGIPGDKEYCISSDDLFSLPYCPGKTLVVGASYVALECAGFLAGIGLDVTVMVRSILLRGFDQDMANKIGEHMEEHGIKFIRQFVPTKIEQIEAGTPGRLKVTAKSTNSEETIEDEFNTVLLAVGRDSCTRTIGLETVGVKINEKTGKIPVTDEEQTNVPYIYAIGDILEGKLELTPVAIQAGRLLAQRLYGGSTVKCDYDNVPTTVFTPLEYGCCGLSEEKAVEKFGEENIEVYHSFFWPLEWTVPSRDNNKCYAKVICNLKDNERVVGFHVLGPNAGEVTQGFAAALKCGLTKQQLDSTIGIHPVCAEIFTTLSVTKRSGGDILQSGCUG
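Rat TrxR1, dispensed at 90 nM, was prereduced with 400 uM NADPH (final) for 5 min at ~22 deg C, then incubated with compound 15 min before 400 uM selenite. A first-read NADPH fluorescence drop versus no-compound background flagged substrates.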
Nrf2 activator: Nrf2 pathway activation. Potency, µM (doses to about 46.1 µM), without a hit: at the top dose activation, actives largely listed as activators. actives 0.31% (n = 410,000). AREc32 ARE-luciferase reporter (MCF7-derived line), luminescence, 24 h; further: % of control where 0% means no effect; nearly all actives have a fitted effect of over 65% in size
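Each well held 1000 AREc32 cells, which were incubated with compound for 24 hr at 37 deg C after overnight attachment, and ARE reporter activity was quantified by firefly luciferase luminescence.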
Nrf2 block: inhibitors of Nrf2 signaling; A549 ARE-Fluc reporter, luciferase luminescence, 18-24 h; Potency, µM (series often up to 46 µM), for inactives: top-dose activity change, negative = inhibition, most hits filed as inhibitors; actives 2.1% (n = 360,000); AID 504444; further: on the % scale 0 is the no-effect control and ±100 the full control effect; nearly all actives have a fitted effect of over 60% in size
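Cells were seeded and rested 2 h, then exposed to compounds for 18-24 h. CellTiter-Fluor was read first as a viability measure. BugLite was added 15 min before the final luminescent read of ARE-luciferase activity in A549 cells.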
TrxR1 inh: inhibitors of rat thioredoxin reductase 1 | recombinant rTrxR1, NADPH fluorescence consumption, selenite substrate | Potency, µM (titrated, usually from 114 µM), without a hit: at the top dose activity change, negative = inhibition, actives largely listed as inhibitors | actives 1% (n = 390,000) | AID 588453; further: on the % scale 0 is the no-effect control and ±100 the full control effect; nearly all actives have a fitted effect of over 65% in size
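Rat TrxR1 (90 nM in the dispensed reagent) was pre-reduced with 400 uM NADPH for 5 min at room temperature, then incubated with compound for 15 min. After 400 uM selenite was added, NADPH fluorescence (Ex 340/Em 450 nm) was followed for 8 min.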
GALK inh: galactokinase (human) inhibition; P51570; Purified GALK, Kinase-Glo residual ATP luminescence; Potency, µM (top dose mostly 57.5 µM), for inactives: at the top dose activity change, negative = inhibition, usual class: inhibitors; actives 0.007% (n = 270,000); further: on the % scale 0 is the no-effect control and ±100 the full control effect
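The enzyme phosphorylates galactose (100 uM) using ATP (35 uM); inhibition is detected as higher residual ATP, quantified by bioluminescence after 1 h reaction at room temperature, pH 8.0.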
A549 tox: A549 cytotoxicity, counter-screen for Nrf2 inhibitors; actives 0.16% (n = 390,000); A549 ARE-Fluc cells, CellTiter-Fluor viability, 18-24 h; Potency, µM (series often up to 46 µM), inactives show at the top dose activity change, negative = cytotoxicity, usual class: inhibitors; further: on the % scale 0 is the no-effect control and ±100 the full control effect
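Cytotoxicity counterscreen: CellTiter-Fluor fluorescence was measured in A549 ARE_Fluc cells after 18-24 h of compound exposure in a concentration series. The subsequent BugLite luminescent read reports ARE-luciferase activity.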
The depositor's hits bear a star; ? = inconclusive; . = no result shown; ! = not active in a repeat; [ ] = another dose, or the depositor's remark. The call rests on the fitted dose curve; in most records, active means well fitted curve in the direction sought with a large enough effect; inconclusive means small, poorly fitted or top-dose-only effect, or another doubt; inactive means no such curve, though single readings can be large; an effect the other way counts as inactive or inconclusive. Potency means the concentration at half of the fitted maximal effect.

SMILES	TrxR1 substrate	Nrf2 activator	Nrf2 block	TrxR1 inh	GALK inh	A549 tox
Cc1cnn(-c2nc(-c3cccs3)cc(C(F)(F)F)n2)c1	-2%	0%	-19%	5%	-2%	-14%
COc1ccc(C(=O)Oc2cc(-c3ccc4c(c3)OCO4)cc(=O)c3c(C)oc(C)c23)cc1	3%	0%	18%	?	.	-7%
COC(=O)c1ccc(NC(=O)CCc2c(C)nc3c(c(C)nn3C(C)(C)C)c2C)cc1	-2%	-4%	?	1%	.	-13%
CC(=O)c1cccc(Nc2cc(C)nc3nc(Cc4ccccc4)nn23)c1	1%	4%	1%	13%	.	9%
CCOc1ccc(N(C)S(=O)(=O)c2ccc(C)c(C(=O)NCc3cccs3)c2)cc1	-5%	0%	16µM*	10%	.	-5%
COc1cccc(C2=CC(c3ccccc3O)NC(C)(C)N2)c1 (centres undefined)	-5%	.	2%	-19%	.	1%
O=C(CCl)Nc1cc(-c2ccccc2)nn1-c1ccccc1	2%	?	15%	22µM*	-5%	5%
CCOC(=O)Cc1csc(NC(=O)NC2(C(F)(F)F)Oc3ccccc3O2)n1	-5%	?	26%	11µM*	0%	.
Cc1ccc(C(=O)NNc2ncnc3c2cnn3C)cc1	10%[57.1 µM]	-1%	10%	35%[57.1 µM]	1%	-7%
COc1ccc(C)cc1NC(C)C(=O)c1c[nH]c2ccccc12 (centres undefined)	-2%	.	.	11%	.	.
O=C(CCc1ccccc1)NC(NC(=S)Nc1ccc(Cl)cc1)C(Cl)(Cl)Cl (centres undefined)	2%	5%	15µM*	12%	-3%	?
COc1ccc(CNC(=O)Cn2nc(C)c3c(C)n(-c4ccc(C)cc4)nc3c2=O)cc1OC	-5%	-1%	23µM*	-4%	5%	-11%
CCOC(=O)/C=C1\CC(C(=O)OCC)Oc2c(OC)cccc21 (centres undefined)	3%	10%	-2%	28µM*!	.	0%
COc1ccc(-c2cc(C(F)(F)F)c(C#N)c(SCC(=O)O)n2)cc1	26%[57.1 µM]	3%	-7%	17%[57.1 µM]	12%	-11%
Cc1ccc2oc(C(Cl)(Cl)Cl)cc(=O)c2c1	7%	22µM*	1%	202%	-3%	?
CCCC(c1nnnn1CC1CCCO1)N1CCN(c2cc(Cl)ccc2C)CC1 (centres undefined)	-12%	3%	26µM*	6%[57.1 µM]	9%	?
COc1ccc2cc([S+]([O-])Cc3ncc(C)c(OC)c3C)nc2c1	7%[57.1 µM]	.	.	13%[57.1 µM]	.	.
Cc1ccc(NC(=O)COCc2cc(-c3cccs3)on2)cc1Cl	-9%	7.1µM*	?	14%	.	15%
CC(C)Cn1c(N)c(C(=O)CSc2nc3ncc(Cl)cc3[nH]2)c(=O)n(C)c1=O	-9%	4%	12µM*	-6%	.	?
CCOC(=O)c1c(-n2cnnn2)sc2c1CCCC2	40%	-1%	-31%	26%	-3%	-2%
Oc1ccc(/C=C/c2ccnc3ccccc23)cc1	4%[57.1 µM]	?	?	1%[57.1 µM]	.	?
O=C1CN(CC(=O)N2CCOCC2)c2ccccc2O1	.	.	.	.	-1%	.
Cc1nc(SCC(=O)N(C)Cc2ccco2)c2c(C)c(C)sc2n1	-7%	15%	?	22µM*	2%	-2%
CN(C(=O)c1ccno1)c1nnc(-c2ccccn2)s1	134%	2%	16%	20µM*	5%	5%
FC(F)(F)c1cc(-c2cccs2)nc(-n2cc(Br)cn2)n1	81%	3.2µM*	-29%	-5%	-4%	-7%
SMILES	TrxR1 substrate	Nrf2 activator	Nrf2 block	TrxR1 inh	GALK inh	A549 tox
O=S(=O)(c1cccs1)N1CCN(C/C=C/c2ccccc2)CC1	16%[57.1 µM]	2%	.	17%[57.1 µM]	3%	11%
O=C(c1ccc(NS(=O)(=O)c2ccc(F)cc2)cc1)N1CCCCC1	-9%	0%	-22%	-6%	.	1%
CCOC(=O)c1cc(-c2ccccc2)sc1NC(=O)COC(=O)c1ccc(Cl)c(S(N)(=O)=O)c1	-11%[57.1 µM]	0%	23µM*	28%[57.1 µM]	0%	?
O=[S+]([O-])(c1ccc2c(c1)OCCO2)N1CCN([S+](=O)([O-])c2ccc(F)cc2Cl)CC1	.	.	-20%	.	.	1%
COc1ccc2c(CNCCc3cccs3)c(C(=O)O)n(Cc3ccc(F)cc3Cl)c2c1	1%	-3%	55%	10%	.	-14%
Cc1c(C(=O)NCCSCc2ccccc2Cl)cccc1[N+](=O)[O-]	-4%	-1%	?	3%	-4%	2%
CC[n+]1c(/C=C/c2ccc(N(C)C)cc2)ccc2ccccc21	-9%	-1%	8.2µM*	-27%	.	21µM*
Cc1nc2ccc(NS(=O)(=O)c3ccc(F)cc3F)cc2s1	-14%	0%	13µM*	-8%	.	0%
CCOc1ccc(NC(=O)c2cc(S(=O)(=O)N3CCN(c4ccccc4F)CC3)ccc2F)cc1	-4%[57.1 µM]	6%	.	17%[57.1 µM]	.	1%
